Molecules are shown by their SMILES. Screen size: about 360,000 compounds; about 1,800 (0.5%) were called active. Many of the other results were omitted from the sample, so actives are more common in it than they were. Values without a mark were called inactive.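 The calls were made as follows: active = interference check ratio from 0.5 to 1.5 plus GFP to RFP signal ratio inhibition reaching or exceeding a fixed threshold (cut at about 30% in these data, passing the limit was not always enough); inactive = the rest.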

The assay in a line: gst-4 reporter inhibition in live C. elegans – whole organism, uHTS, GFP/RFP fluorescence ratio, strain VP596, SKN-1 inhibitor project, primary screen (AID 624304). Particulars: C. elegans VP596 Pgst-4::GFP/RFP ratio, acrylamide-induced, 24 h; at 21.8 µM; stronger effect = higher value.
On to `COc1ccccc1N(CCOc1ccccc1)S(=O)(=O)c1ccccc1`, for which the inhibition (usually the drop in the measured response relative to a control, in per cent) is 3.24%.
As for `COc1ccccc1OCC(=O)OCn1c(SC)nnc(C)c1=O`, the inhibition was 5.86%.
Turning to `CCC(=O)Nc1c(C)n[nH]c1C`, the inhibition is -5.42%.
In the case of `CC(Oc1ccc(Cl)cc1)c1ccnn1S(C)(=O)=O` (stereo not given), the inhibition is 33.3% (active).
For the molecule `Cc1cccc(NC(=O)NC2(C)CCS(=O)(=O)C2)c1` (stereo not given), the inhibition is -6.44%.
With `CCN(CC)c1ccc2oc(=O)c(C)nc2c1` the figure was 40.8% (active).
For the molecule `CCCN(CCC)c1ccc(C(O)c2nnc(-c3ccccc3)o2)cc1` (stereo not given), the inhibition is 5.96%.
`CC1CN(c2nc(Nc3ccccc3)nc(N)c2[N+](=O)[O-])CC(C)O1` (stereo not given): the inhibition was 38% (active).
For `O=C(NC(=S)Nc1ccc(Cl)c(C(=O)O)c1)c1cncc(Br)c1`, the inhibition was -0.232%.
For `O=C(Nc1ccc(Oc2ccccc2)cc1)c1ccco1` the value was 38.8% (active).
For the molecule `Cc1ccc(-n2ncc3c(=O)n(-c4ccc(C)c(C)c4)c(-c4ccco4)nc32)cc1`, the inhibition was 18.1%.
Turning to `CC(=O)NC1CC2CCCC(C1)N2CC(=O)Nc1ccccc1` (stereo not given), the inhibition is -18.6%.
Take `COc1ccc(C(=O)NCc2ccc(C)cc2)cc1S(=O)(=O)N1CCCC1`: the inhibition was 0.996%.
`CCC(C)(C)c1ccc(OCC(=O)N(C)C)c(C(C)(C)CC)c1`: the inhibition was 2.98%.
With `CCC(Oc1ccccc1)C(=O)OCC(=O)Nc1c(C)nn(-c2ccccc2)c1C` (stereo not given) the figure was 15.9%; with `Cn1c(-c2ccco2)nc2cc3ccccc3cc21`, 41.7% (active).
For `COc1ccc(S(=O)(=O)NCc2cccnc2)cc1NC(=O)c1ccc(C)cc1` the value was 22.1%; for `OC(c1nnc(-c2ccccc2)o1)c1cccs1` (stereo not given), -9.63%; for `CC1CN(C(=O)CCC(=O)NCCCN2CCC(Cc3ccccc3)CC2)c2cc(Cl)ccc2O1` (stereo not given), 14.9%.
Turning to `N#Cc1nc(-c2cccc3ccccc23)oc1N`, the inhibition is 16.8%.
For `Cc1cc(C)cc(N(CC(=O)Nc2c(C)n(C)n(-c3ccccc3)c2=O)S(C)(=O)=O)c1` the value was -7.93%.
For `O=S(=O)(c1cccs1)N1CCc2ccccc2C1` the value was -31.6%; for `Cc1ccnc(SCCn2c(Br)nc3c2c(=O)[nH]c(=O)n3C)n1`, -9.02%.
With `CCCNC(=O)C1CC(=O)N(c2ccc(OCc3ccccc3)cc2)C1` (stereo not given), the inhibition is 5.65%.
With `CCc1ccc(-c2nc(SCC(=O)NC3CCCC3)n[nH]2)cc1`, the inhibition was 3.3%.
As for `COc1ccc(OC)c(/C(C)=N\NC(=O)c2cc3cc(Cl)ccc3n2C)c1`, the inhibition is 1.75%.
Turning to `O=C(/C=C/c1ccco1)NC(=S)N1CCCCC1`, the inhibition is 11.9%.
As for `C=CCSc1nsc(NC(=O)Nc2cccc(C(C)=O)c2)n1`, the inhibition is 2.8%.
For `COc1cc(N2CCCC2)c(OC)cc1/C=C(/C#N)c1cccc(Br)c1`, the inhibition is 45.8% (active).
Regarding `CS(=O)(=O)N(CC(O)Cn1c2ccccc2c2ccccc21)c1cccc2ccccc12` (stereo not given), the inhibition is 5.96%.
Turning to `Cc1c(Cl)c([N+](=O)[O-])nn1CC(=O)NCCCN1CCOCC1`, the inhibition is 28.4%.
Turning to `COc1cccc(OC)c1C(=O)Nc1ccc(Cc2ccncc2)cc1`, the inhibition is -3.1%.
`C=C(C)Cn1c(N2CCN(CC)CC2)nc2c1c(=O)[nH]c(=O)n2C`: the inhibition was 16.3%.
For `COc1ccc(CC(NC(C)=O)C(=O)NC2CCN(C(=O)C3CC3)CC2)cc1OC` (stereo not given) the value was 7.48%; for `CCCNC(=O)C1(C)CCN1C(=O)Cc1ccc(-c2ccccc2)cc1` (stereo not given), -5.8%.
As for `O=[N+]([O-])c1ccc2oc(-c3cccc(O)c3)nc2c1`, the inhibition is 17%.
In the case of `COC(=O)c1[nH]c2ccc(Br)cc2c1NC(=O)Oc1ccccc1`, the inhibition is 6.84%.
Regarding `Fc1cccc(CSc2nnc3ccc(-c4ccncc4)nn23)c1`, the inhibition is -27.4%.
Take `CC(Oc1ccc(Cl)cc1)C(=O)OCC(=O)Nc1ncc(Cl)cc1Cl` (stereo not given): the inhibition is 6.67%.
With `O=C(C1CCCO1)N1CCN(C(=S)NC2CC2)CC1` (stereo not given), the inhibition is -7.31%.
With `Brc1ccc(-c2nnc(-c3ccccc3)o2)o1` the figure was 47.1% (active).
On to `CCOc1ccc(NC(=O)N(CCC(C)C)C(C)c2ccco2)cc1` (stereo not given), for which the inhibition was -11.7%.
On to `C[C@H](OC(=O)n1ccnc1)[C@@H]1O[C@@]2(C)CCC[C@@H]1O2`, for which the inhibition was 13.4%.
On to `CC1=NN(C(=O)CCc2ccccc2O)C(O)(C(F)(F)F)C1` (stereo not given), for which the inhibition is 0.219%.
For `COc1cc2[nH]c(=S)n(Cc3ccc(F)cc3)c(=O)c2cc1OC` the value was -0.963%; for `COCCN(C(=S)Nc1cccc(Cl)c1C)C(C)c1ccco1` (stereo not given), 2.25%.
Turning to `CC(CCc1ccccc1)NC(=O)COC(=O)c1ccc(F)cc1` (stereo not given), the inhibition was 3.96%.
With `COc1cccc(NC(=O)C2CCCN(c3ncnc4c3nc3n4CCCCC3)C2)c1` (stereo not given), the inhibition was 35.4% (active).
Turning to `Cc1cccc(C(=O)N[C@H](C(=O)NCc2cccs2)C(C)C)c1`, the inhibition was 1.58%.
As to `CC(Oc1ccc(Cl)cc1)C(=O)Nc1ncccn1` (stereo not given), the inhibition was 11.8%.
Consider `O=C(Nc1ccc(-n2cccn2)cc1)C1CCN(Cc2ccsc2)CC1`, for which the inhibition was -1.22%.
As to `Cc1onc(-c2ccccc2Cl)c1C(=O)N(Cc1ccc(N(C)C)cc1)C(C)C`, the inhibition was -21.5%.
For `S=c1[nH]ccn1-c1ccc(Cl)cc1` the value was 1.55%; for `Cn1c(SCC(=O)Nc2ccc(Br)cc2F)nnc1-c1ccco1`, 6.52%; for `Fc1ccc(COc2ccc(-c3nnco3)cc2)cc1`, 77.7% (active).
With `CCCCS(=O)c1snnc1C` (stereo not given), the inhibition is 0.19%.
`O=C(Nc1ccc2c(c1)CCC2)c1ccc(Br)s1`: the inhibition was 9.29%.
Regarding `Nc1nc(NCCCN2CCOCC2)nc(Nc2ccccc2)c1[N+](=O)[O-]`, the inhibition is 5.52%.
For `O=C(CSc1cccc[n+]1[O-])c1ccc(-c2ccccc2)cc1`, the inhibition is -20.6%.
For `O=C1CC2(CCN(C(=O)COc3ccc(F)cc3)CC2)Oc2ccccc21` the value was -3.05%; for `CCCCn1c(=S)[nH]c2cc(S(=O)(=O)N3CCCCC3)ccc21`, 15.1%; for `CCCc1cc(C(=O)Nc2ccc(Cl)cn2)cs1`, 35% (active).
As to `NS(=O)(=O)c1cccc(NC(=O)COC(=O)/C=C/c2ccco2)c1`, the inhibition is 0.905%.
With `CN1CCN(C(CNS(=O)(=O)c2cccs2)c2cccnc2)CC1` (stereo not given), the inhibition was -8.82%.
In the case of `O=C(OCC(=O)N1CCOCC1)c1ccc2ccccc2c1`, the inhibition is -11.5%.
With `CCOc1ccccc1NC(=O)c1cc(S(=O)(=O)N2CCC3(CC2)OCCO3)ccc1F`, the inhibition is 3.17%.
For `CCN1C(=O)[C@@H]2[C@@H]3CN(S(=O)(=O)c4ccccc4C)[C@@H](c4ccc(Cl)cc4)[C@@H]3C(=O)C[C@@H]2C1=O` the value was 2.39%; for `CC(=O)c1cccc(NC(=O)N2CCCC2C(=O)NCCc2ccccc2)c1` (stereo not given), 23.5%.
As to `COc1ccccc1N1CCN(CC(=O)Nc2ccnn2C2CCCC2)CC1`, the inhibition was -9.67%.
Turning to `Cc1ccc(NC(=O)Cc2nc(COC(=O)C(C)NS(=O)(=O)c3ccc(C)cc3)cs2)cc1` (stereo not given), the inhibition is -10%.
Take `COc1ccc2nc(-c3ccccn3)ccc2c1`: the inhibition is 18.4%.
With `CCOC(=O)C1=C(C)Nc2sc(C(=O)c3ccc(Br)cc3)c(N)c2C1c1ccc(C(=O)OC)cc1` (stereo not given) the figure was 37.2% (active); with `CC(=O)N1CCN(c2ccccc2NC(=S)NC(=O)c2cc3ccccc3o2)CC1`, 6.86%.
With `CC(=O)Nc1ccc(NC(=O)CCN2C(=O)C3CC=CCC3C2=O)cc1` (stereo not given), the inhibition was -12.5%.
For the molecule `Cc1cc(C)c2nc(-c3cccnc3)cc(C(=O)Nc3ccc(S(=O)(=O)Nc4onc(C)c4C)cc3)c2c1`, the inhibition is 0.27%.
Regarding `CC1(C)NC(=O)N(CCCCSc2ccc(Cl)cc2)C1=O`, the inhibition is 4.13%.
As for `COc1ccc(N2C(=O)C(CC(=O)Nc3ccc(F)cc3)N(CCc3cccs3)C2=O)cc1` (stereo not given), the inhibition was -3.33%.
For `CC[n+]1c(C)n(-c2ccccc2)c2ccc(NC(C)=O)cc21` the value was -12.4%; for `O=C(CN1C2CCC1CC(NC(=O)C1CC1)C2)NCc1ccccc1` (stereo not given), 35.8% (active); for `CCc1ccc(C(=O)NC(=S)Nc2ccccc2N2CCOCC2)cc1`, 11%.
For `O=S(=O)(NC1CC2CCC1C2)c1ccc(Cl)cc1` (stereo not given), the inhibition was 8.97%.
Regarding `COc1ccc(NC(=O)C2Cc3c(-c4cccc(NC(C)=O)c4)ccnc3O2)cc1OC` (stereo not given), the inhibition is 7.14%.
For `N#CC(=C1CCCC1)c1nc(-c2ccc(Cl)cc2)cs1`, the inhibition is -17.2%.
Regarding `O=[N+]([O-])c1ccc(N/N=C/c2ccccc2)cc1`, the inhibition was 41.2% (active).
As for `Cc1ccc(N/C(N)=N/c2nc(C(F)(F)F)cc(C(F)(F)F)n2)cc1`, the inhibition was 2.4%.
For the molecule `COc1ccc2nc(N3CCN(C(=O)c4ccc([N+](=O)[O-])o4)CC3)sc2c1`, the inhibition was 2.32%.
With `CC(C)C(=O)Nc1c(C(=O)c2ccc(F)cc2)oc2ccccc12` the figure was 19.7%.
`CCCC1C(=O)N2C(N(C)C)=Nc3ccc(C)cc3N2C1=O` (stereo not given): the inhibition is 11.9%.
Consider `CC(=O)N(CN1C(=O)C2CC=CCC2C1=O)c1cccc(Cl)c1` (stereo not given), for which the inhibition was 36.1% (active).
With `CN(Cc1nc2ccccc2c(=O)[nH]1)Cc1cc(=O)oc2ccc3ccccc3c12` the figure was 14.1%; with `Cc1ccc(NC(=O)CSc2nn3c(=O)c(C)nnc3s2)cc1Cl`, 20.9%.
As to `COC(=O)CNC(c1ccccc1Cl)c1cc(Br)ccc1NC(=O)CCN1CCOCC1` (stereo not given), the inhibition was 35.2% (active).
Turning to `O=C(O)CCCN1C(=O)C2C3c4ccccc4C(c4ccccc43)[C@@H]2C1=O` (stereo not given in full), the inhibition is -5.65%.
As for `Clc1ccc(-c2cc(-c3ccccn3)on2)c(Cl)c1`, the inhibition was 65.8% (active).
For the molecule `Cc1[nH]c(C)c(S(=O)(=O)N2CCN(c3cccc(C(F)(F)F)c3)CC2)c1C(=O)N1CCCC1`, the inhibition was 16.8%.
